Source: ChEMBL document CHEMBL3988442, “University of Dundee, Small-Polar-MMV Screening Library” (2021)
Among all 48,000 compounds or so, about 13,000 (27%) showed an effect of 50% or more. This is one part of the list.

What follows are molecules tested on Wolbachia pipientis (assay: Anti-Wolbachia Cell-Based Screen). Settings: 5 µM.
Format: functional
Design: scale not given: in the data most compounds retested in dose-response had high values

Going from CCc1c(C)nc(C2CCCN2C(=O)c2cc(C)no2)nc1O (stereo not given) to CCc1cc(C(=O)N2CCCC2c2nc(C)c(CC)c(O)n2)on1 (stereo not given), the “Percent Effect” value rises from 101.8% to 110.9%.

First: CCc1nc(C2CCCN2C(=O)C2=COCC2)no1 (stereo not given)
Second: CCc1nc(C2CCCN2C(=O)c2ccc3c(c2)nc(C)n3C)no1 (stereo not given)
The “Percent Effect” value of the first is lower: -4.333% for the first, 0.7608% for the second.

Going from CCc1cc(C(=O)N2CCCC2c2nc(C)c(F)c(O)n2)on1 (stereo not given) to Cn1cc(-c2nc(C(=O)N3CCCC3Cn3cccn3)cs2)cn1 (stereo not given), the “Percent Effect” value rises from -4.896% to 119.5%.

Compared with O=C1CC(c2ccc3c(c2)OCO3)c2cn[nH]c2N1 (stereo not given), Cn1ncc2c1NC(=O)CC2c1cc2c(cc1Cl)OCO2 (stereo not given) is lower in “Percent Effect” value: 104.3% for the first, -77.33% for the second.

First: O=C1CO[C@H]2CN(Cc3ccc4c(c3)OCO4)C[C@H]2N1
Second: CC(=O)N1CCN(Cc2ccc(Cl)c(F)c2)CC(O)C1 (stereo not given)
The “Percent Effect” value of the first is lower: -13.01% for the first, 3.004% for the second.

Compared with CCC(C)(NCc1ncc(C(C)C)o1)c1nccs1 (stereo not given), CC(C)Cc1noc(CN2CCN(c3nccs3)CC2)n1 is lower in “Percent Effect” value: -9.094% for the first, -10.34% for the second.

First: CN(C)[C@@H]1CO[C@H](CNC(=O)Nc2ccccc2)[C@H]1O
Second: Cc1c(C(=O)NC2CCCC2)nnn1-c1ccccc1
The “Percent Effect” value of the first is higher: -15.17% for the first, -16.4% for the second.

Compared with CN(Cc1c(F)cccc1Cl)C(=O)Nc1cnn(CC(N)=O)c1, COc1ccc(N(CCC(N)=O)C(=O)CSc2ccc(F)c(F)c2)cc1 is higher in “Percent Effect” value: -4.374% for the first, 6.569% for the second.

Compared with CCOc1ccc2nc(CN3CCOC(CN)C3)ccc2c1 (stereo not given), CCc1ncc2c(n1)CN(C(=O)CCCc1ccc(OC)cc1)C2 is lower in “Percent Effect” value: 8.772% for the first, -1.775% for the second.

Compared with CC(C)c1n[nH]c(C2CN(C(=O)c3ccnc(C4CC4)n3)CCO2)n1 (stereo not given), Cc1nccc(C(=O)N2CCOC(c3nc(C(C)C)n[nH]3)C2)n1 (stereo not given) is higher in “Percent Effect” value: 106.2% for the first, 122.6% for the second.

First: CC1CCc2nc(O)c(C(=O)NCc3ccncc3)cc2C1 (stereo not given)
Second: Cc1ncc(CN2CCCC2c2ccc(C(=O)NCc3ccoc3)s2)s1 (stereo not given)
The “Percent Effect” value of the first is lower: 0.9729% for the first, 9.292% for the second.

Compared with CCc1nc(CN2CCCN(Cc3cnn(C)c3)CC2)no1, CCCc1noc(CN2CCN(c3nccs3)CC2)n1 is higher in “Percent Effect” value: -7.215% for the first, 101% for the second.

First: CN1CCN(C(=O)c2ncn3c2CN(C)S(=O)(=O)c2ccccc2-3)CC1.O=C(O)C(F)(F)F
Second: CN(C(=O)c1ncn2c1CN(C)S(=O)(=O)c1ccccc1-2)C1CC1.O=C(O)C(F)(F)F
The “Percent Effect” value of the first is lower: 82.4% for the first, 110.5% for the second.

Compared with CCN1Cc2c(C(=O)NC)ncn2-c2ccccc2S1(=O)=O, CCN1Cc2c(C(=O)NC(C)C)ncn2-c2ccccc2S1(=O)=O is higher in “Percent Effect” value: -8.627% for the first, -5.811% for the second.

Compared with CCNC(=O)c1ncn2c1CN(C)S(=O)(=O)c1ccccc1-2, CCCN(CC)C(=O)c1ncn2c1CN(C)S(=O)(=O)c1ccccc1-2 is higher in “Percent Effect” value: 6.974% for the first, 93.03% for the second.

Going from CN1Cc2c(C(=O)N3CCOCC3)ncn2-c2ccccc2S1(=O)=O to CN1CCN(C(=O)c2ncn3c2CNS(=O)(=O)c2ccccc2-3)CC1, the “Percent Effect” value rises from -2.827% to 3.453%.

Compared with CC(C)CN1Cc2c(C(=O)NC3CC3)ncn2-c2ccccc2S1(=O)=O, CCCNC(=O)c1ncn2c1CN(CC(C)C)S(=O)(=O)c1ccccc1-2 is higher in “Percent Effect” value: 24.74% for the first, 51.12% for the second.

First: Cc1ncsc1CCN(C)C(=O)c1c(O)cccc1O
Second: CCOc1cccc(NS(=O)(=O)c2cc(C)c(C(=O)O)s2)c1
The “Percent Effect” value of the first is higher: -0.9599% for the first, -3.705% for the second.

Going from O=C(CCn1nnc2ccccc2c1=O)N(CC1CCOC1)C1CC1 (stereo not given) to Cc1c(CNC(=O)C2CCCN2C(=O)C2CC2)oc2ccccc12 (stereo not given), the “Percent Effect” value rises from -7.506% to -1.359%.

Compared with CCCOC1CCCN(C(=O)Cn2cccc(C(F)(F)F)c2=O)C1 (stereo not given), CCc1nc(CC(=O)N2CCCC2Cn2cccn2)cs1 (stereo not given) is lower in “Percent Effect” value: -4.197% for the first, -8.177% for the second.

Going from CN1Cc2c(C(=O)NCC3CCCO3)ncn2-c2ccccc2S1(=O)=O (stereo not given) to CN1Cc2c(C(=O)NC3CCCCC3)ncn2-c2ccccc2S1(=O)=O.O=C(O)C(F)(F)F, the “Percent Effect” value rises from 113.6% to 115.3%.

Going from CC(C)C(C)NC(=O)c1ncn2c1CN(C)S(=O)(=O)c1ccccc1-2.O=C(O)C(F)(F)F (stereo not given) to CCC(C)(C)NC(=O)c1ncn2c1CN(C)S(=O)(=O)c1ccccc1-2.O=C(O)C(F)(F)F, the “Percent Effect” value falls from 211.3% to 117.1%.

Going from CCN1Cc2c(C(=O)NC(C)C(C)C)ncn2-c2ccccc2S1(=O)=O (stereo not given) to CCC(CC)NC(=O)c1ncn2c1CN(CC)S(=O)(=O)c1ccccc1-2.O=C(O)C(F)(F)F, the “Percent Effect” value falls from 6.168% to 4.599%.

Going from O=C(c1ncn2c1CNS(=O)(=O)c1ccccc1-2)N1CC=CC1 to CN1Cc2c(C(=O)Nc3cccnc3)ncn2-c2ccccc2S1(=O)=O.O=C(O)C(F)(F)F, the “Percent Effect” value rises from -15.18% to -4.618%.

Compared with O=C(c1csc(-c2cccs2)n1)N1CCCC1Cn1cccn1 (stereo not given), O=C(c1csc(-c2ccccn2)n1)N1CCCC1Cn1cccn1 (stereo not given) is higher in “Percent Effect” value: 4.192% for the first, 108.1% for the second.

Going from O=C(c1csc(-c2ncccn2)n1)N1CCCC1Cn1cccn1 (stereo not given) to O=C(c1csc(-c2cnccn2)n1)N1CCCC1Cn1cccn1 (stereo not given), the “Percent Effect” value rises from 100.9% to 125.1%.

First: CCC1CN(C(=O)c2csc(-c3cnn(C)c3)n2)CCO1 (stereo not given)
Second: Cc1cc(-c2nn(C)c(Cl)c2CN2CCN(C)C(C(=O)O)C2)no1 (stereo not given)
The “Percent Effect” value of the first is higher: 8.184% for the first, -9.468% for the second.

Going from CN(CC(=O)N1CCCC1Cn1cccn1)c1cnccn1 (stereo not given) to O=C(C1CCOCC1)N1CCOCC(Cc2ncccn2)C1 (stereo not given), the “Percent Effect” value rises from -3.712% to 97.13%.

First: O=C(CN1CCCCCC1=O)NCC1CCN(c2ccccc2)C1 (stereo not given)
Second: OC1(CN2CCC(Cc3ccccc3)CC2)CCC1
The “Percent Effect” value of the first is higher: -4.287% for the first, -17.41% for the second.

First: O=C(N1CCOCC1CO)C1(c2cccs2)CCCC1 (stereo not given)
Second: CCC(C(=O)NC1(CN2CCOCC2)CCCC1)n1cccn1 (stereo not given)
The “Percent Effect” value of the first is higher: 1.205% for the first, -7.135% for the second.

First: COc1ccc(/C=C/CN2CCN(c3nccnc3C)CC2)cc1
Second: CCOCC(O)CN1CCN(C(=O)c2ccc(OC)cc2)CC1 (stereo not given)
The “Percent Effect” value of the first is lower: 1.299% for the first, 101.3% for the second.

Compared with CCc1nc(CCNC(=O)NC2CCN(C(C)C)C2)sc1C (stereo not given), CCCc1noc(CN2CCN(CCC(C)C)CC2)n1 is higher in “Percent Effect” value: -28.06% for the first, 7.482% for the second.

Going from CCCc1nnc(N2CCC(N3CCN(CCO)CC3)CC2)o1 to CCCc1nnc(N2CCN(C3CCCC3)CC2)o1, the “Percent Effect” value rises from -3.287% to -0.2431%.

Going from CCCc1nnc(N2CCN(c3ccccc3Cl)CC2)o1 to CCCc1nnc(N2CCN(c3ccccc3F)CC2)o1, the “Percent Effect” value rises from 94.38% to 104.4%.

Compared with CCCc1nnc(N2CCC(N3CCCC(O)C3)CC2)o1 (stereo not given), CCCc1nnc(N2CCC(C3CCN(C)CC3)CC2)o1 is lower in “Percent Effect” value: 11.24% for the first, -0.3277% for the second.

First: CCc1nnc(N2CCN(CCc3ccccc3)C(=O)C2)o1
Second: CCCc1nnc(N2CCN(c3cccc(C)c3C)CC2)o1
The “Percent Effect” value of the first is lower: -17.07% for the first, 106.7% for the second.

Compared with COc1nc(C)ccc1CNC(=O)NC(C)(C)c1ncc(C)s1, CCOC(C)c1nc(CN2CCN(c3nccc(C)n3)CC2)cs1 (stereo not given) is lower in “Percent Effect” value: 40.1% for the first, -8.527% for the second.

Compared with O=C(c1cccc(-c2ncc[nH]2)c1)N1CCC(N2CCCC(O)C2)CC1 (stereo not given), O=C(C1CCC1)N1CCC(C2CCN(Cc3ccc(Cl)cc3)C2)CC1 (stereo not given) is higher in “Percent Effect” value: -7.829% for the first, 11.03% for the second.

First: CN1CCN(Cc2ccc(Cl)cc2)CC1C(=O)O (stereo not given)
Second: CN1CCN(Cc2c(Cl)ccc(O)c2Cl)CC1C(=O)O (stereo not given)
The “Percent Effect” value of the first is higher: 102.4% for the first, 96.73% for the second.

First: O=C(C1CCCC1)N1CCC(C2CCN(Cc3ccc(Cl)cc3)C2)CC1 (stereo not given)
Second: O=C(C1CCOCC1)N1CCOC(CC2CCCCC2)C1 (stereo not given)
The “Percent Effect” value of the first is higher: 14.43% for the first, 10.22% for the second.

Compared with Cc1ccc(Cl)c(CN2CCN(C)C(C(=O)O)C2)c1F (stereo not given), Cc1ccc(Cl)c(CN2CCC3(CC2)C(C(=O)O)CC(=O)N3C)c1F (stereo not given) is lower in “Percent Effect” value: 102.6% for the first, 1.712% for the second.

First: CC(C1CCN(Cc2c(Cl)ccc(O)c2Cl)CC1)N1CCN(C)CC1 (stereo not given)
Second: c1csc(-c2cc(CN3CCN(c4nccs4)CC3)no2)c1
The “Percent Effect” value of the first is lower: 2.442% for the first, 7.977% for the second.

Going from Cn1c(CNc2c(F)cccc2-n2cccn2)cc(=O)n(C)c1=O to CCN(CC)c1ccc(CNS(=O)(=O)C2CCOCC2)cc1F, the “Percent Effect” value rises from -1.066% to 0.7913%.

Going from CC(C#N)CN(C)C(=O)c1cn(-c2ccc(Br)cc2)cn1 (stereo not given) to COc1cccc(C(=O)N2CCN(CC(O)c3ccccc3)CC2)c1 (stereo not given), the “Percent Effect” value falls from 17.58% to 2.631%.

Going from Nc1nc(CN2CCN(c3nccs3)CC2)cs1 to CCc1noc(CN2CCN(c3nccs3)CC2)n1, the “Percent Effect” value rises from -10.1% to 91.95%.

Going from CCOCC(O)CN1CCN(C(=O)c2cccc(OC)c2)CC1 (stereo not given) to CCOCC(O)CN1CCN(C(=O)c2cccc(F)c2)CC1 (stereo not given), the “Percent Effect” value falls from 88.95% to 0.952%.

Going from COc1cccc(C(O)CN2CCN(C(=O)c3ccsc3)CC2)c1 (stereo not given) to CCOCC(O)CN1CCN(C(=O)c2ccsc2)CC1 (stereo not given), the “Percent Effect” value falls from 4.323% to -6.282%.

First: CCOCC(O)CN1CCN(C(=O)c2cnc3n[nH]c(C)c3c2)CC1 (stereo not given)
Second: CCOCC(O)CN1CCN(C(=O)c2cc(F)cc(F)c2)CC1 (stereo not given)
The “Percent Effect” value of the first is lower: -0.1708% for the first, 99.72% for the second.

First: CCOCC(O)CN1CCN(C(=O)c2ccncc2)CC1 (stereo not given)
Second: CCOCCN1CCN(CC2(O)CCCCC2)CC1
The “Percent Effect” value of the first is higher: 2.226% for the first, -2.649% for the second.

First: COc1ccc(NC(=O)N2CCCC(CO)C2)c(C)c1 (stereo not given)
Second: Nc1cc(N2CCCC(Cc3ccc(F)cc3F)(C(=O)O)C2)ncn1 (stereo not given)
The “Percent Effect” value of the first is lower: -14.28% for the first, -0.2204% for the second.

First: OC1(CN2CCC(Cc3ncccn3)CC2)CCCCC1
Second: OC1(CN2CCC(Cc3ncccn3)CC2)CCOCC1
The “Percent Effect” value of the first is higher: 116.2% for the first, 87.8% for the second.

Going from O=C(N[C@@H]1CCN(C(=O)C2CCOCC2)C[C@H]1O)c1ccccn1 to Fc1cccnc1OC[C@@]12CCO[C@@H]1CCN(CC1CCOCC1)C2.O=C(O)C(F)(F)F.O=C(O)C(F)(F)F, the “Percent Effect” value rises from 2.955% to 11.98%.

With C1=CCN(c2nc(CC3CC3)nc3c2CCN(C2CCOCC2)CC3)C1 the “Percent Effect” value was -5.944%.
